Screening results deposited in PubChem BioAssay by several laboratories.
Insulin prom inh: TRM-6 insulin promoter activity inhibition. 130,000 tested, 0.9% active. inhibition, % at 2 µM. TRM-6 cells (human fetal islet line), insulin promoter-eGFP reporter, imaging; reporter expression induced with tamoxifen;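 active = inhibition above the mean plus 3 SD, with well images judged a real hit on visual review, cut at about 60% in these data, passing the limit was not always enough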
ROMK primary: modulates human ROMK potassium channel activity; B-score at 10 µM; Tet-inducible ROMK, thallium flux fluorescence; actives lie on both sides; AID 1918; 130,000 tested, 2% active;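 active = signal ratio slope over the read window, or its plate-corrected B-score, at least 3 SD from the plate mean, either direction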;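 also: B-score of the F/F0 ratio slope over 7 to 12 s after thallium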
Target sequence (P48048 whole entry, looked up): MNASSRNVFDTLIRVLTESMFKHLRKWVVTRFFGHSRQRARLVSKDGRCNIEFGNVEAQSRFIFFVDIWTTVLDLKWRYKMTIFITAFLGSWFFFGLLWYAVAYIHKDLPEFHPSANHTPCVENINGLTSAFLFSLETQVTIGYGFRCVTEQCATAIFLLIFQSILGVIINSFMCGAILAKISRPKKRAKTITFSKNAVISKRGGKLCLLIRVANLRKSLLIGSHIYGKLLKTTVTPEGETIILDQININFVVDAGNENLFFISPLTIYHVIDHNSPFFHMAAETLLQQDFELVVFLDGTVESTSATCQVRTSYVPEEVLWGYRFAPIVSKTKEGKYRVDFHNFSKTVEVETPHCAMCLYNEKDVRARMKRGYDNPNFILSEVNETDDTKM
Measles CPE: protection of cells from measles virus; Measles virus-infected cells, CPE protection, absorbance; protection (pct of control), % at 4 µM; 140,000 tested, 1.5% active; AID 841; in the data active = protection mostly above about 24%, no sharp cut-off; inactive = mostly below about 26%
sdo1 growth: sdo1-depleted yeast growth rescue; S. cerevisiae sdo1-depleted JHY4D growth rescue, OD600 30 h; hits give high values; pdr5 snq2 efflux-pump mutant strain; z-score at 10 µM; 140,000 tested, 0.21% active; AID 817;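 active = z-score above 3 at both the 24 hr and the 30 hr optical density reads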;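 also: z-score against mean and SD of all compound wells on the same plate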
* = called active by the depositor; i = inactive; nt = no result shown; [ ] = another dose, or the depositor's remark. An excerpt weighted towards active compounds, which were near 3% of everything screened.

SMILES	Insulin prom inh	ROMK primary	Measles CPE	sdo1 growth
COC(=O)COC(=O)c1ccc(-n2nnnc2SC)cc1	0	0.62	54*	0.58
CCNC(=S)N/N=C/c1cn(Cc2ccc(F)cc2)c2ccccc12	nt	nt	29*	-1.3
N#Cc1c(Nc2ccccc2)sc(C(=O)c2ccccc2)c1N	10	nt	68*	-1.7
CCN1/C(=C/C(C)=C/c2sc3ccccc3[n+]2CC)Sc2ccccc21	i	-1.2	nt	nt
CCOC(=O)c1ccc(NC(=O)N2CCN(C(=O)c3ccco3)CC2)cc1	nt	0.2	nt	nt
O=C(NCC1CCCN(Cc2ccc3nonc3c2)C1)c1ccc(F)cc1 (configuration not stated)	nt	0.38	nt	nt
CC(C)CC(=O)c1c[nH]c(C(=O)N2CCN(Cc3ccccc3)CC2)c1	nt	0.033	nt	nt
Oc1ccc(Cl)cc1-c1cc(-c2ccccc2)n[nH]1	nt	nt	3	-2.7
COc1ccc(NC(=O)c2ccc(-c3ccc([N+](=O)[O-])cc3)o2)cc1	nt	-0.42	nt	nt
CCN(CC)c1ncnc2c1ncn2Cc1c(Cl)cccc1Cl	-56	-0.9	3	-2.4
OCCN(/C=N/c1nc(-c2ccc(Br)cc2)cs1)CCO	-7	0.0042	32*	1.3
c1ccc(-c2csc3ncnc(NCCN4CCOCC4)c23)cc1	81*	nt	21	1.6
CC(C)NS(=O)(=O)c1ccc(NC(=S)NC(=O)c2ccc(-c3ccccc3)cc2)cc1	4	0.18	44*	-0.29
CCOC(CCNC(=O)c1cn(-c2cccc(C)n2)cn1)OCC	39	nt	34*	1
O=C(Nc1ccccc1)N(C1=NCCCCS1)c1cccc2ccccc12	46	nt	1	-1.1
CSc1ccccc1C(=O)N1CCN(c2ncccn2)CC1	36	1.1	nt	nt
Cc1cc(Cl)c(OCCCN(C)C)c(Br)c1	-33	nt	48*	1.1
CS(=O)(=O)Nc1cccc(C(=O)CC2(O)C(=O)Nc3ccc(Br)cc32)c1 (configuration not stated)	0	0.034	34*	1.1
Cc1cc(S(=O)(=O)NCC(c2ccccc2)c2ccccc2)ccc1-n1cnnn1	-17	1.4	23*	-2.2
CCOc1ccc(N=Nc2cc(C(C)C)ccc2O)cc1	0	0.86	26*	-1.2
Cc1ccccc1C(=O)NNC(=S)NC(=O)c1ccccc1	2	2.3*	11	-0.46
CCCCCCN1C=C/C(=C\C=C(C#N)C#N)c2ccccc21	nt	nt	6	0.01
Cc1ccc2c(c1)C(=O)c1ccccc1CS2=O (configuration not stated)	-67	0.081	7	0.33
O=C(NNC1CC(=O)N(c2ccc3c(c2)OCCO3)C1=O)c1ccc(Cl)cc1 (configuration not stated)	30	-0.15	nt	nt
COc1cccc(-c2ccc(SCC(=O)c3ccccc3)nn2)c1	78*	0.22	nt	nt
SMILES	Insulin prom inh	ROMK primary	Measles CPE	sdo1 growth
O=C(NC1CCCCCC1)C1c2ccccc2C(=O)N1Cc1cccnc1 (configuration not stated)	24	nt	8	0.66
COc1cc(NC(=O)C2CCCN2C(=O)OCc2ccccc2)cc(OC)c1 (configuration not stated)	nt	-0.24	3	-0.51
CCc1ccc(/C=C2\Oc3cc(OS(C)(=O)=O)ccc3C2=O)cc1	nt	nt	3	-0.94
CC1(C)Cc2c(sc3ncn4nnnc4c23)CO1	nt	-0.85	nt	nt
Cc1cc(NC(=O)CSc2nnc(C3CC3)n2N)c([N+](=O)[O-])cc1C	14	0.36	nt	nt
COc1cccc(C(C(=O)NC(C)(C)C)N(CCC(C)C)C(=O)CCC(=O)Nc2cc(C)on2)c1OC (configuration not stated)	nt	-1.1	nt	nt
COc1ccc(C(=O)NC2(C(F)(F)F)C(=O)Nc3c2c(=O)[nH]c(=O)n3CCc2ccc(OC)c(OC)c2)cc1 (configuration not stated)	8	nt	12	0.99
CCc1ccccc1NS(=O)(=O)c1ccc2c(c1)NC(=O)CC(=O)N2	8	0.49	37*	2
Cc1ccccc1C(=O)NC1CCN(CC(=O)Nc2c(C)cccc2C)CC1	52	nt	39*	0.79
CCNc1nc(NCC)n2c(SC(C(=O)Nc3cc(C)ccc3C)c3ccccc3)nnc2n1 (configuration not stated)	nt	-1.7	80*	0.74
O=C(Nc1ccc(Cl)c(Cl)c1)c1ccc(Cn2c(=O)[nH]c3ccsc3c2=O)cc1	22	1	23*	-0.85
O=C(/C=C/c1ccccc1)N/C(=C/c1ccccc1)C(=O)N1CCCCC1	-13	nt	47*	1.4
Cc1cc(NC(=O)CSc2ccc3nnc(CCNS(=O)(=O)c4ccccc4)n3n2)no1	-92	-0.94	nt	nt
COc1ccc(OCCn2c(=N)n(CCO)c3ccccc32)cc1	-58	-1.2	5	0.41
O=Cc1ccc(N2CCCC2)c([N+](=O)[O-])c1	-89	-0.039	nt	nt
CCN(CC)CCNC(CC(=O)Nc1ccc(Cl)cc1Cl)C(=O)O (configuration not stated)	94*	0.39	15	1.9
O=C(COC(=O)CCSc1ccc(Cl)cc1)NCc1ccccc1Cl	67*	0.55	13	0.1
Cc1oc(CC(C)C)cc1C(=O)Nc1cccc2ccccc12	-63	nt	37*	-2.1
COC(=O)c1sc(NC(=O)Cc2cccs2)nc1C	nt	nt	13	0.86
C=CCn1c(=S)[nH]c2scc(-c3ccc(C)o3)c2c1=O	-17	7.5*	nt	nt
CN(C)c1ccc(C=C(c2nnnn2-c2ccccc2)c2nnnn2-c2ccccc2)cc1	-42	-0.05	23*	-0.59
COc1ccc(CCNC(=O)C(=O)Nc2ccc3c(c2)OCO3)cc1OC	-29	0.21	nt	nt
CCN(CC)S(=O)(=O)c1ccc(NC(=O)c2cc(C(=O)OC)cc([N+](=O)[O-])c2)cc1	71*	0.49	10	-1.3
C=C(C)CSc1nc2nc(C)c(Br)cc2[nH]1	79*	0.85	5	0.34
CCc1cccc(CC)c1NC(=O)COn1nnc2ccc(C(F)(F)F)cc21	-48	nt	22	0.37
SMILES	Insulin prom inh	ROMK primary	Measles CPE	sdo1 growth
Cc1ccnc(NS(=O)(=O)c2ccc(NC(=O)c3ccc(N4C(=O)CCC4=O)cc3)cc2)n1	-8	0.065	3	-0.04
COc1ccc(CCNC(=O)c2cc(CC(C)C)on2)cc1OC	nt	nt	40*	-1.5
O=C(O)c1ccc(N=NNc2cccc([N+](=O)[O-])c2)cc1	-64	-0.12	nt	nt
CCOc1ccccc1NC(=O)Cc1ccccc1OC	81*	0.44	12	-0.54
CC(C)(C)NC(=O)/C=C/c1cccc(C(F)(F)F)c1	60*	0.63	12	-0.23
CO/N=C\c1cc(C(=O)c2ccc(Cl)cc2Cl)cn1C	nt	-1	nt	nt
COc1ccc(CC(=O)NCc2n[nH]c(=S)n2-c2cccc(C)c2)cc1	71*	1.6	nt	nt
COc1cc(/C=C2\SC(=S)N(Nc3ccccc3)C2=O)ccc1O	3	nt	42	-1.8
c1nc(NCCN2CCOCC2)c2c3c(sc2n1)CCCCC3	18	nt	8	-0.33
Cc1ccc(-c2nnc(Sc3nc4ccccc4o3)c3ccccc23)cc1	nt	-1.3	9	-0.83[8.9 µM]
Cc1nc2ncnn2c(N2CCN(C(c3ccccc3)c3ccccc3)CC2)c1C	-55	1	53*	-1.9
Cc1c(N(C(=O)c2ccccn2)C2(C(=O)NC3CCCC3)CCCCC2)c(=O)n(-c2ccccc2)n1C	nt	-1.5	nt	nt
O=C(CN1C(=O)C2C3C=CC(C3)C2C1=O)Nc1cccc(S(=O)(=O)N2CCCC2)c1 (configuration not stated)	100*	-0.14	6	0.12
O=C(CSc1nc2c(sc3ccccc32)c(=O)n1CCc1ccccc1)NCc1ccco1	-36	-0.31	7	-1.1
COc1ccc(N=c2oc3c(OC)cccc3cc2C(=O)NCc2ccco2)c(OC)c1	21	-0.81	2	-0.27
CCCC(=O)Nc1ccc(-c2cnc(-c3ccc(NC(=O)CCC)cc3)nc2)cc1	nt	nt	26	-0.52
COCCNC(=O)Cn1cc(C(=O)c2ccco2)c2ccccc21	-93	2	nt	nt
O=C(NNC(=O)c1cc(OCC(F)(F)F)ccc1OCC(F)(F)F)c1cccc(C(F)(F)F)c1	nt	nt	78*	0.23
COc1ccc(Cl)cc1CSc1n[nH]c(C)n1	nt	nt	27*	-1.1
FC(F)(F)c1cc(C(F)(F)F)c2ccc(Oc3ccccc3)nc2n1	15	nt	43*	-0.2
CCn1c(=S)[nH]c2scc(-c3cccs3)c2c1=O	0	13*	nt	nt
